Screens as filed in PubChem BioAssay.
Shown are actives, neighbours in structure and some others; about 1.8% of the full set was active somewhere.
VLA-4 antagonist: blocks LDV-FITC ligand binding to Mn2+-activated human VLA-4 integrin; P13612; Jurkat cells, LDV-FITC binding with Mn2+, flow cytometry; 100% = Mn2+-driven binding gain fully reversed; inhibition, % at 10 µM (by protocol); actives 0.2% (n = 24,000); AID 529;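 active = inhibition above 50%; inconclusive = compound itself fluorescent, judged against control cell fluorescence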
Target sequence (P13612 whole entry, looked up): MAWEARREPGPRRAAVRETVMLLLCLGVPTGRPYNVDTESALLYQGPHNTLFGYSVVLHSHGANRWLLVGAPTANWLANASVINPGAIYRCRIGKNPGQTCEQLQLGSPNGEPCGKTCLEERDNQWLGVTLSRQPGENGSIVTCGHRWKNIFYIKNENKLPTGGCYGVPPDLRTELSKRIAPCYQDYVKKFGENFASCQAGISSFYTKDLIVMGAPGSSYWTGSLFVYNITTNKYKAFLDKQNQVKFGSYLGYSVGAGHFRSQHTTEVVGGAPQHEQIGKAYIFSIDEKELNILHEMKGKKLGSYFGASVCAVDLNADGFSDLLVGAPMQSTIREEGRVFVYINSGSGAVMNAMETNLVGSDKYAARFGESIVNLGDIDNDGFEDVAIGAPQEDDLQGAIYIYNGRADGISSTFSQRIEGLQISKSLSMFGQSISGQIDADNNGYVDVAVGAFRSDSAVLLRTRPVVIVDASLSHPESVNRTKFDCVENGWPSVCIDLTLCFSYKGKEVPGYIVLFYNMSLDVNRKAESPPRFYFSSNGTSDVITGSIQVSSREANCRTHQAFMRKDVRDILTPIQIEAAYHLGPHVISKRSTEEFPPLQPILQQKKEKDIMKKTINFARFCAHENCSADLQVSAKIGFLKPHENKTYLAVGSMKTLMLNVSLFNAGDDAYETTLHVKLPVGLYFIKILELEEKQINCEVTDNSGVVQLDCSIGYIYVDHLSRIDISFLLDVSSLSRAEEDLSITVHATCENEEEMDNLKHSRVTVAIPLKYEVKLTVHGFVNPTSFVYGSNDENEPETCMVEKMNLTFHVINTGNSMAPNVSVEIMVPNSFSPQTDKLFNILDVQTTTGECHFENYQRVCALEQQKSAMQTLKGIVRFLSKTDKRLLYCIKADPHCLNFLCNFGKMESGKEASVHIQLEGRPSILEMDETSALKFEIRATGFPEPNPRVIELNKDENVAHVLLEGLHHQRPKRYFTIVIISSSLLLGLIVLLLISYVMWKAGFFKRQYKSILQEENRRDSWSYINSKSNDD
Prostate diff: activators of LNCaP prostate cell differentiation; flow cytometry side scatter, 4 d; actives 0.56% (n = 24,000); side scatter shift, % at 10 µM;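 active = side scatter shift above 30%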;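 note: androgen-responsive LNCaP prostate cancer cells in charcoal-stripped serum medium; higher shift means more granular cells and more differentiation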
VLA-4 agonist: allosterically activates the human VLA-4 integrin. activation, % at 10 µM (by protocol). P13612. 24,000 tested, under 10 active. Jurkat cells, LDV-FITC binding, flow cytometry;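 active = fluorescent ligand binding to cells raised by more than 40% of the manganese-induced maximum; inconclusive = compound's own fluorescence above 85% of the ligand control signal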
Autofluor Jurkat: counter-screen for VLA-4 integrin: compound autofluorescence in Jurkat cells; flow cytometry; active compounds read high; 1 = vehicle-only cell background; actives 0.61% (n = 24,000); fluorescence ratio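 (tested at 10 µM compound in the well)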;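 active = fluorescence ratio above 2.44, which is 1 plus 3 SD of all ratios; inconclusive = signal too bright to measure linearly, ratio around 10 or more; inactive = fluorescence ratio below 2.44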;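 note: green fluorescence of cells measured with 488 nm excitation and 530 nm emission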
QS inhibitor: S. aureus quorum sensing inhibition; S. aureus RN6390 RNAIII-GFP reporter, AIP-induced, flow cytometry 3 h; inhibition, % at 2 µM; actives 0.3% (n = 24,000);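 active = share of bacteria positive for the green fluorescent reporter and its mean brightness both inhibited by 50% or more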
Proteasome disasm: blocks ATP-dependent breakdown of the yeast 26S proteasome | anti-FLAG beads, GFP-proteasome disassembly, flow cytometry | inhibition of disassembly, % (no concentration beside the values) | actives 0.2% (n = 24,000) | AID 751;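 active = inhibition of disassembly above about 33%, limit read from the data; inconclusive = likely self-fluorescent, control bead median signal at least 40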;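 note: higher percent means more bead fluorescence retained so stronger block of disassembly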
Each line names hits and unclear results; the compound was inactive in the other large screens.

O=c1cc(N2CCc3ccccc3C2)[nH]c(=O)n1C1CCCCC1	Prostate diff 62
O=C(CCCn1c(=S)[nH]c2cc3c(cc2c1=O)OCO3)N1CCN(c2ccccc2)CC1	none
O=C(CCCn1c(=S)[nH]c2cc3c(cc2c1=O)OCO3)N1CCc2ccccc2C1	QS inhibitor 66
CCCN(CCC)CCCNS(=O)(=O)c1ccc2c(c1)oc(=O)n2C	VLA-4 antagonist inconclusive, VLA-4 agonist inconclusive, Autofluor Jurkat 3.7
Cc1ccc(OCC(O)Cn2c(=N)n(CCN3CCCCC3)c3ccccc32)cc1 (stereo not given)	Prostate diff 58
CCOc1ccccc1N1CCN(c2nc3ccccc3nc2C(C#N)C(=O)OC)CC1 (stereo not given)	none
Nc1cccc2c1C(=O)N(c1ccccc1)C2=O	none
C=CCn1nnc2sc3c(c2c1=O)CCC(C)C3 (stereo not given)	none
CCCCCn1c(=N)n(CC(O)COc2ccccc2OC)c2ccccc21 (stereo not given)	Prostate diff 34
Cn1c(C(=O)NCCCN2CCOCC2)cc2c(=O)n(C)c3ccccc3c21	none
COC(=O)C1=C(C)N=c2s/c(=C/c3cccs3)c(=O)n2C1c1cccs1 (stereo not given)	Prostate diff 31, Proteasome disasm 110
Cn1c(C(=O)NCCCN2CCN(c3ccccc3F)CC2)cc2c(=O)n(C)c3ccccc3c21	VLA-4 antagonist inconclusive, Prostate diff 70, VLA-4 agonist inconclusive
c1ccc(N2CCN(c3nnc(Cc4cccnc4)c4ccccc34)CC2)nc1	Prostate diff 30
CCc1ccc(CNC(=O)CN2C(=O)COc3ccccc32)cc1	VLA-4 antagonist 52 (no result: Prostate diff)
COC(=O)C1=C(NC(=O)c2cccc(C)c2)CCS1	none
Cc1ccc(-c2ccc(=O)n(CCC(=O)NCCN3CCCCC3C)n2)cc1 (stereo not given)	none
CCOCCn1c(=O)c2c(nc3n2CCN3c2ccc(CC)cc2)n(C)c1=O	none
Cc1cc2occ(CC(=O)OCC(=O)Nc3sc4c(c3C#N)CCC(C)C4)c2cc1C (stereo not given)	none (no result: VLA-4 antagonist, Prostate diff, VLA-4 agonist, Autofluor Jurkat, Proteasome disasm)
COc1ccc(C(=O)NCCn2ccc3ccccc32)c(OC)c1	none
CCc1ccc(-c2nc(CN3CCC(C(=O)N4CCN(c5ccccc5)CC4)CC3)c(C)o2)cc1	VLA-4 antagonist inconclusive, Prostate diff 35, VLA-4 agonist inconclusive
COc1ccccc1N1CCN(c2nc3ccccc3nc2C(C#N)C(=O)OC(C)C)CC1 (stereo not given)	Prostate diff 30
Cc1ccc(C2C(=O)N(C3CCC(C)CC3)CC(=O)N2C2CC2)cc1 (stereo not given)	none
CCSCc1nnc(SCC(=O)Nc2cccc(SC)c2)n1C	none
CCOC(=O)c1sc2ncnc(N3CCN(c4ccc(OC)cc4)CC3)c2c1C	Prostate diff 35
CC1CN(c2nc3ccccc3nc2C(C#N)C(=O)OC2CCCCC2)CC(C)O1 (stereo not given)	QS inhibitor 61
CCOC(=O)C1=C(C)N=c2s/c(=C\c3cccn3C)c(=O)n2C1c1cccc(OC)c1OC (stereo not given)	VLA-4 antagonist inconclusive, VLA-4 agonist inconclusive, Autofluor Jurkat 7.8
Cc1cc(C)cc(-n2nnc(C(=O)NCc3ccccc3Cl)c2N)c1	VLA-4 antagonist inconclusive, VLA-4 agonist inconclusive, Autofluor Jurkat 2.8
CC(C)NC(=O)c1cnc(N2CCN(c3ccccn3)CC2)c2ccccc12	none
CCOC(=O)c1cnn(-c2cc(C)c3cc(C)cc(C)c3n2)c1N	Prostate diff 32
Cc1oc(-c2ccc(Cl)cc2)nc1CN1CCC(C(=O)N2CCN(c3ccccn3)CC2)CC1	VLA-4 antagonist inconclusive, Prostate diff 43, VLA-4 agonist inconclusive
COCCCNC(=O)CCS(=O)(=O)Cc1ccc(C)cc1	none
Cc1ccc(C2=Nc3ccccc3NC(C)(c3ccc(C)o3)C2)o1 (stereo not given)	Prostate diff 35
Cc1oc(-c2cccc(Cl)c2)nc1CN1CCC(C(=O)N2CCN(c3ccccn3)CC2)CC1	VLA-4 antagonist inconclusive, VLA-4 agonist inconclusive
COC(=O)C1=C(C)C(c2cccs2)NC(=O)N1C (stereo not given)	none
O=C(CN1C(=O)CC(c2ccco2)Sc2ccccc21)Nc1ccc2c(c1)OCCO2 (stereo not given)	QS inhibitor 83
